# Source: PubChem BioAssay (Tox21)
# Inconclusive results are not listed. A call without a number means that no potency is given here. Active and inactive are the calls of the source. Calls come from the whole dose curve; as a rule, active = well fitted cell-killing curve with a large enough effect in the repeat runs; inconclusive = weak or mixed curves, or effect the other way; inactive = flat fitted curve, though single readings scatter.
# Assay: qHTS RealTime-Glo MT Cell Viability Assay in HepG2 cells - 40 hour (AID 1224870); note: nearly all actives have a fitted effect of over 50% in size
# Settings: RealTime-Glo luminescence; series mostly up to 76.8 µM
# Source text: National Center for Advancing Translational Sciences [NCATS]
# NIH Chemical Genomics Center [NCGC]
# U.S. Environmental Protection Agency [EPA]
# National Institutes of Environmental Health Sciences [NIEHS]
# National Toxicology Program [NTP]
# U.S. Food and Drug Administration [FDA]
# Measure of cell viability is critical in the cell-base assay. Analysis of cell viability is necessary for the characterization of cell responses to cytotoxic drugs and environmental stress. A RealTime-Glo MT Cell Viability Assay to monitor cell viability in real time of continues cell culture during 40 hours of compound treatment was used to screen Tox21 10K library compounds in HepG2 cells. The RealTime-Glo MT Cell Viability Assay is a nonlytic, homogeneous, bioluminescent method to measure cell viability in real time using a simple, plate-based method. The assay involves adding NanoLuc luciferase and a cell-permeant prosubstrate to cells in culture. Viable cells reduce the proprietary prosubstrate to generate a substrate for NanoLuc luciferase. This substrate diffuses from cells into the surrounding culture medium, where it is rapidly used by the NanoLuc Enzyme to produce a luminescent signal. The signal correlates with the number of viable cells, making the assay well suited for cytotoxicity studies.
# Tox21 Assay Protocol Summary:
# The mixture of HepG2 cell suspension and reagents were dispensed at 600cells/6 ul/well in 1536-well tissue culture treated black solid bottom plates using a Multidrop dispenser. After the assay plates were incubated at a 37 C/5% CO2 incubator for 5 hours, 23 nL of compounds dissolved in DMSO, positive and negative controls was transferred to the assay plate by a pintool work station. The plates were incubated at 37 C for 40 hours. The luminescence intensity were measured at 0h, 8h, 16h, 24h, 32h and 40h time points using ViewLux plate reader during compound treatment.
row,Compound,Potency
1,COCCCCCCCCOCCC[Si](C)(O[Si](C)(C)C)O[Si](C)(C)C,inactive
2,O=C(NS(=O)(=O)/C=C/c1cccs1)c1ccc(F)cc1Br,inactive
3,CC[C@H](C)[C@H](N)C(=O)O,inactive
4,O=C(O)/C=C/c1cnc[nH]1,inactive
5,NC(=S)N/N=C/c1cccnc1,inactive
6,O=CNc1ccccc1,inactive
7,N[C@H]1C(O)O[C@H](CO)[C@H](O)[C@@H]1O (stereo not given in full),inactive
8,CC(C)(C)c1ccc(S)cc1,inactive
9,CN(c1nccc(=O)[nH]1)C1CCN(c2nc3ccccc3n2Cc2ccc(F)cc2)CC1,inactive
10,O=C1c2cccc(O)c2C(=O)c2c(O)cc(CO)cc21,inactive
11,O=C=NC1CCC(CC2CCC(N=C=O)CC2)CC1 (stereo not given),inactive
12,CC(=O)OCCc1ccccc1,inactive
13,Cc1ccccn1,inactive
14,CC(=O)O[C@@H]1C(=O)O[C@@H]2[C@H]1OC(=O)[C@@H]2OC(C)=O,inactive
15,CCOC(=O)C1=NN(c2ccccc2)C(=O)C1,inactive
16,CC(C)c1cccc(C(C)C)c1NC(=O)NS(=O)(=O)c1cc(C(C)(C)O)co1,inactive
17,CC(C)NCC(O)COc1ccc(CC(N)=O)cc1 (stereo not given),inactive
18,O=c1c2ccccc2nnn1CCl,inactive
19,CCCCOC(O)CC (stereo not given),inactive
20,O=C(O)Cc1sc(-c2ccccc2)nc1-c1ccc(Cl)cc1,inactive

row,Compound,Potency
1,C=C(C)C(=O)OCCN(C)C,inactive
2,NC(N)=N/N=C/c1c(Cl)cccc1Cl,inactive
3,CC(=O)CC(=O)c1ccccc1,inactive
4,Cc1ccc2c(ccc3ccccc32)c1,inactive
5,CC(C)=CCCC(C)CC=O (stereo not given),inactive
6,CC(C)(Oc1ccc(Cl)cc1)C(=O)OCCCOC(=O)C(C)(C)Oc1ccc(Cl)cc1,inactive
7,CC(C)CCCCCCOC(=O)c1ccc(C(=O)OCCCCCCC(C)C)c(C(=O)OCCCCCCC(C)C)c1,inactive
8,CC1(C)CCC(C)(C)c2cc(NC(=O)c3ccc(C(=O)O)cc3)ccc21,inactive
9,CC(=O)[C@@]1(O)CC[C@H]2[C@@H]3C[C@H](C)C4=CC(=O)CC[C@]4(C)[C@H]3CC[C@@]21C,inactive
10,CC1(C)[C@H]2CC[C@]1(C)[C@H](O)C2,inactive
11,Cc1cc(NC(=O)C(=O)O)cc(C)c1Oc1ccc(O)c2c1CCC2,inactive
12,ClC(Cl)(Cl)c1ccc(C(Cl)(Cl)Cl)cc1,inactive
13,CCOc1ccc2[nH]cc(C(=O)NCc3ccccc3)c(=O)c2n1,inactive
14,Cn1sccc1=O,inactive
15,CCOc1cc(OCC)c(C(=O)CCC(=O)O)cc1OCC,inactive
16,c1ccc(CNCc2ccccc2)cc1,inactive
17,CCCC[C@H]1CN(CC2CCOCC2)C(=O)OC12CCN(C1(C)CCN(C(=O)c3c(C)ncnc3C)CC1)CC2,inactive
18,CCN(CC)C(C)CN1c2ccccc2Sc2ccccc21 (stereo not given),inactive
19,CCN(CC)CCNC(C(=O)OCCC(C)C)c1ccccc1 (stereo not given),inactive
20,O=C(c1ccccc1)c1ccc2n1CCC2C(=O)O (stereo not given),inactive
